Compound activity as filed in PubChem BioAssay.
Only some compounds are listed: those with a hit (about 1.9% of all), similar ones and a draw of the others.
PERK inhibitor: blocks human PERK kinase; hit rate 0.17% among 220,000; CHO PERK-DD fusion, SEAP luminescence translation reporter; inhibition, % at 5.6 µM; Q9NZJ5; AID 1416;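 active = inhibition above the mean inhibition of all tested compounds plus 3 SD, set separately per screening campaign, cut at about 2.9% in these data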;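 note: PERK kinase domain activated by AP20187 dimerizer at 100 nM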
PABP FP inh: PABP-poly(A) binding inhibition | AID 2014 | P11940 | PABP-poly(A) RNA binding, fluorescence polarization | inhibition, % at 35 µM | hit rate 1% among 290,000;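 note: calls also rest on retests at 20 µM and on dose response follow-up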
Target sequence (P11940 whole entry, looked up): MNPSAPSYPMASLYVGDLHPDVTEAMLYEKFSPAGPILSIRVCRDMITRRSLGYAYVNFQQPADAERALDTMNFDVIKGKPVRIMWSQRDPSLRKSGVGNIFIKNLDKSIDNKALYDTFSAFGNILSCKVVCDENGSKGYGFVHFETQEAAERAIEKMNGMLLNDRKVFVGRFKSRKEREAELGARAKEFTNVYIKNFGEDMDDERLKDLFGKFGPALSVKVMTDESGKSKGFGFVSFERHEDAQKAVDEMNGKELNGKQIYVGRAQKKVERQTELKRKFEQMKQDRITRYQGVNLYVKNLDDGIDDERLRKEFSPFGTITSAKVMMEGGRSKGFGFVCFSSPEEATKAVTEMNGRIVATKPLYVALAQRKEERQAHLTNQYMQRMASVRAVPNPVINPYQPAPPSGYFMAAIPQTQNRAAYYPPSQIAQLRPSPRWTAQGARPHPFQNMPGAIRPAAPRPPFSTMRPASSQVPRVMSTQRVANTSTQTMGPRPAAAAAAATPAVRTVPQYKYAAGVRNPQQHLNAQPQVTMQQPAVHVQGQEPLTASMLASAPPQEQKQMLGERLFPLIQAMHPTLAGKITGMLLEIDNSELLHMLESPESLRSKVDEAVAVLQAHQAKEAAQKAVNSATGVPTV
eIF4H FP inh: inhibitors of RNA binding by human eIF4H | Q15056 | eIF4H fluorescence polarization binding assay | inhibition, % at 35 µM | hit rate 0.94% among 290,000 | AID 2012;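 note: calls also rest on retests at 20 µM and on dose response follow-up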
GRK2 inh: human GRK2 inhibition via aptamer displacement; bead flow cytometry, FAM-aptamer displacement from GRK2; inhibition of aptamer binding, % at 10 µM; hit rate 0.59% among 330,000; AID 488847;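 active = inhibition of aptamer binding above 40%, roughly 3 SD of noise, on plates passing a quality check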;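 note: median bead fluorescence of bound FAM aptamer so fluorescent compounds give negative values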
MLLE-PAM2 inh: inhibitors of microRNA-mediated deadenylation, human PABP1 MLLE binding | AID 588489 | P11940 | inhibition, % at 20 µM | GST-MLLE / FITC-PAM2 fluorescence polarization | hit rate 0.36% among 360,000; in the data active = inhibition above about 35%, passing the limit was not always enough
Numbers stand for hits; i = inactive; ? = inconclusive; nt = not tested or not shown; + = active, no number. Unless noted, the rule behind the calls is not given here.

SMILES	PERK inhibitor	PABP FP inh	eIF4H FP inh	GRK2 inh	MLLE-PAM2 inh
COc1ccc(-c2nc(CS(=O)CC(=O)NCC3CCCO3)c(C)o2)cc1 (stereo not given)	i	i	i	i	i
COc1ccc(-c2cc(C(=O)Nc3cc(S(=O)(=O)N4CCOCC4)ccc3N3CCOCC3)c3ccccc3n2)cc1	i	i	i	i	i
O=C(CSc1nc2scc(-c3ccco3)c2c(=O)n1-c1ccccc1)N1CCOCC1	i	i	i	i	i
Cc1cccc(N=C2NC(=O)/C(=C/c3cccn3C)S2)c1C	i	i	i	i	i
COc1ccc(NC2CCCN(C(=O)COc3ccc(C(C)=O)cc3)C2)cc1 (stereo not given)	nt	nt	nt	nt	i
CC1Sc2ccc(C(=O)Nc3ccccc3OC(F)F)cc2NC1=O (stereo not given)	nt	nt	nt	i	i
C#CCn1c(=NC(=O)c2cc(-c3cccs3)nc3ccccc23)sc2cc(S(N)(=O)=O)ccc21	i	i	i	i	i
O=C(Nc1ccccc1C(=O)O)c1cncc(Br)c1	i	i	0.6	i	i
O=C(NC(=S)Nc1cccnc1)c1cccc(Cl)c1	nt	nt	nt	nt	42.6
CCN(Cc1cc2ccc(C)cc2[nH]c1=O)C(=O)c1cccnc1	i	59.4	84.1	nt	nt
O=C1CC(SC(=S)C2CCCC2=O)C(=O)N1 (stereo not given)	nt	nt	nt	nt	45.9
CCCCNC(=O)c1sc(=S)n(-c2ccccc2OC)c1N	i	i	i	i	45.1
Nc1nc(-c2cc(O)ccc2[N+](=O)[O-])cc(-c2ccccc2)c1[N+](=O)[O-]	nt	84.1	97.7	i	i
O=C(CNC(=O)c1ccccc1)Nc1cccc(C(F)(F)F)c1	i	i	i	i	i
N#C/C(=C\c1c(N2CCOCC2)nc2ccccn2c1=O)S(=O)(=O)c1ccccc1	i	i	i	i	i
CCOC(=O)C1=C(C)NC(C)=C(C(=O)OCC)C1c1ccc(Br)o1	i	i	i	i	i
N#C/C(=C\c1c(N2CCC(C(N)=O)CC2)nc2ccccn2c1=O)C(=O)NCc1ccco1	i	+	62.2	i	i
Cc1ccc(CNC(=O)c2ccc(Cl)c(S(N)(=O)=O)c2)n1C	nt	i	i	i	i
Cc1ccc(OCCN2CCC2(C)C(=O)Nc2ccc3c(c2)OCCO3)cc1 (stereo not given)	nt	nt	nt	nt	i
CCN(CC)c1ncnc2c1[nH]c1ccccc12	i	+	72	i	i
O=C(Cn1cnc([N+](=O)[O-])c1)Nc1ccc(F)c(Cl)c1	nt	i	i	nt	i
C=CCOc1ccccc1C1C2=C(CC(C)(C)CC2=O)Nc2c1c(=O)n(C)c(=O)n2C (stereo not given)	i	i	i	i	i
COc1cc2c(cc1OC)CN(C(=O)Cn1ccccc1=O)CC2	nt	i	79.3	i	i
C[C@H](O)[C@@H]1CN2CCc3c([nH]c4ccccc34)[C@@H]2C[C@@H]1N(C)Cc1cc(Cl)cc(Cl)c1	nt	nt	nt	nt	i
CCOc1ccc(Nc2nc(Cc3nnc(SCC(=O)O)o3)cs2)cc1	i	i	47.6	i	i
SMILES	PERK inhibitor	PABP FP inh	eIF4H FP inh	GRK2 inh	MLLE-PAM2 inh
NNc1nc2sc3c(c2c(=O)[nH]1)CCc1ccccc1-3	i	+	101.0	i	i
COc1ccc(NC(=O)CSC(C)c2nc3ccccc3c(=O)[nH]2)cc1 (stereo not given)	nt	i	i	i	i
COc1ccc(OC)c2sc(N(CCCN(C)C)C(=O)CCS(=O)(=O)c3ccccc3)nc12	nt	nt	nt	i	43
O=C(CN(Cc1ccccc1)C(=O)c1csnn1)NCc1ccccc1	i	i	i	i	i
CC(C)CN(Cc1cc2ccccc2[nH]c1=O)C(=O)c1cccnc1	i	i	i	i	i
CCC1c2ccc(C)n2CCN1C(=O)Nc1ccc(F)cc1 (stereo not given)	i	109	113	i	i
Cc1ccccc1-n1c(C)cc(/C=C2/C(=N)N3C(c4ccccc4)=CSC3=NC2=O)c1C	i	18.6	i	i	i
COc1ccc(N2Cc3cccc(C(=O)NC(C)CCc4ccco4)c3C2=O)cc1 (stereo not given)	i	36.5	88.2	i	i
Cc1ccc(OCC(=O)Nc2cccnc2Cl)cc1C	nt	i	i	i	i
CC(C)CC[n+]1ccccc1/C=C/c1ccc(N(C)C)cc1	nt	63.9	?	i	i
CCOC(=O)c1c2c3c(cccc3n(C)c1=O)C(=O)c1ccccc1-2	nt	i	i	i	61.7
CC1CC(C)CN(CC(=O)N2CCc3[nH]c4ccccc4c3C2)C1 (stereo not given)	i	106.0	125.9	i	i
COc1ccc(N2C3=C(CC4=C2CCCC4=O)C(=O)CCC3)cc1	i	+	104.6	i	78.7
Cc1cccc(N=CC=C2OC(C)(C)C(C)(C)O2)c1	i	i	i	i	i
CCOC(=O)C1CCN(C(=O)c2cc(COc3ccc(OC)c4ccccc34)on2)CC1	nt	i	i	i	i
Cc1ccc(CCNC(=O)c2coc3nc4ccccc4nc23)cc1	i	51.3	i	i	i
CC1=CC(C)C2(COC(c3ccc[n+](C)c3)OC2)C(C)C1 (stereo not given)	i	58.7	i	nt	i
O=C(COC(=O)c1cc([N+](=O)[O-])ccc1N1CCOCC1)c1ccccc1Cl	nt	i	i	57.0	i
Cc1nc2cc(C(=O)OCC(=O)NC3CCS(=O)(=O)C3)ccc2n1-c1ccccc1 (stereo not given)	i	i	i	i	i
Nc1cccc2c(=O)c3ccccc3[nH]c12	nt	92.2	91.9	i	i
Cc1ccc(-c2cc(N)n(-c3ccc(F)cc3)n2)cc1	3.4	i	i	i	i
CN(C(=S)NC(=O)c1ccc(Br)o1)c1ccccc1	i	i	i	i	i
COC(=O)c1sc(=S)n(-c2ccccc2OC)c1N	i	i	i	i	i
O=C(NNS(=O)(=O)c1ccc(F)cc1)c1ccc(S(=O)(=O)N2CCCCC2)cc1	i	i	+	i	i
CCCc1cc(=O)[nH]c(SCC(=O)N2CCN(S(=O)(=O)c3ccc(Cl)cc3)CC2)n1	i	i	56.0	i	i
SMILES	PERK inhibitor	PABP FP inh	eIF4H FP inh	GRK2 inh	MLLE-PAM2 inh
OCC1CCCN(C(=S)Nc2ccc(Nc3ccccc3)cc2)C1 (stereo not given)	i	52.9	?	i	i
CC1(C)Nc2ccc(O)cc2-c2c1ssc2=S	i	1.0	i	i	i
COc1ccc(C(=O)NCc2nnc(SCC(=O)Nc3cc(C)on3)o2)cc1OC	i	i	i	i	i
COc1ccc2cc(C(c3nnnn3C(C)(C)C)N3CCc4ccccc4C3)c(=O)[nH]c2c1 (stereo not given)	i	i	i	i	nt
C/C(CC(=O)Nc1ccc(Cl)cc1Cl)=N\NC(=O)c1ccncc1	3.1	i	i	i	i
CCc1cccc(N(C(=O)c2csnn2)C(C(=O)NC(C)(C)C)c2ccncc2)c1 (stereo not given)	i	i	i	i	i
O=C1CCNc2cc3ccccc3cc21	i	75	82	i	i
CC1=NN2C(=N)/C(=C\c3cc(C)n(-c4ccccc4)c3C)C(=O)N=C2S1	i	i	i	i	i
Cc1ccccc1NC(=O)CSC(N)=O	3.1	i	i	i	i
Cc1ccc(S(=O)(=O)NCCc2ccncc2)cc1[N+](=O)[O-]	nt	i	i	i	i
CC(=O)c1ccc(OCC(C)C)c(Cc2c(O)nc(N)[nH]c2=O)c1	i	i	i	i	i
